Experimental data taken from PubChem BioAssay (Tox21).
“And” between values parts separate entries of the source, which are not always exact repeats. Equal entries are not always repeated. Values without a mark were called inactive. Results filed as inconclusive are left out. Entries that show only a call come without a potency. The source made the active and inactive calls. Unless noted, the call rests on the fitted dose curve; in most records, active means well fitted curve in the direction sought with a large enough effect in the repeat runs; inconclusive means weak or mixed curves; inactive means no such curve, though single readings can be large; an effect the other way counts as inactive or inconclusive.

Assays:
[1] = qHTS assay to test for compound auto fluorescence at 535 nm (green) in HEK293 cells (AID 720680)
[2] = qHTS assay to test for compound auto fluorescence at 460 nm (blue) in HEK293 cell free culture (AID 720681); further: potency means the concentration at half of the fitted maximal effect
How it was run: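 Blue fluorescence (Ex 405/Em 460 nm, triamterene-equivalent) was read immediately after pin transfer of compound or DMSO into medium (DMEM, 10% FBS) without cells.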

[3] = qHTS assay to test for compound auto fluorescence at 535 nm (green) in HEK293 cell free culture (AID 720682)
How it was run: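 Using fluorescein as calibrant, autofluorescence was quantified at 485/535 nm in cell-free DMEM containing 10% FBS after pintool addition of compound or vehicle.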

[4] = qHTS assay to test for compound auto fluorescence at 590 nm (red) in HEK293 cell free culture (AID 720683)
How it was run: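 Red-channel autofluorescence of compounds in culture medium (DMEM, 10% FBS), no cells, measured at 540/590 nm. Rose Bengal sodium is the reference fluorophore for equivalence.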

[5] = qHTS assay to test for compound auto fluorescence at 590 nm (red) in HepG2 cell free culture (AID 720684)
How it was run: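 Cell-free; medium MEM + 10% FBS; compound or DMSO added by pintool; read Ex 540/Em 590 nm; Rose Bengal sodium as red reference fluorophore.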

[6] = qHTS assay to test for compound auto fluorescence at 460 nm (blue) in HepG2 cell free culture (AID 720685); further: potency means the concentration at half of the fitted maximal effect
How it was run: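 Cell-free plates of MEM plus 10% FBS received 23 nL compound or DMSO vehicle; blue-channel (405/460 nm) intensity scored against triamterene as reference fluorophore.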

[7] = qHTS assay to test for compound auto fluorescence at 535 nm (green) in HepG2 cell free culture (AID 720686)
[8] = qHTS assay to test for compound auto fluorescence at 460 nm (blue) in HepG2 cells (AID 720687); further: potency means the concentration at half of the fitted maximal effect
How it was run: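 Blue-channel autofluorescence (Ex/Em 405/460 nm, triamterene-equivalent) was measured after 1 hr compound exposure at 37 C, 5% CO2. Cells were HepG2, plated overnight at 37 C in MEM plus 10% FBS.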

[9] = qHTS assay to identify small molecule antagonists of the glucocorticoid receptor (GR) signaling pathway - cell viability counter screen (AID 720693); further: nearly all actives have a fitted effect of over 55% in size; further: potency means the concentration at half of the fitted maximal effect
[10] = qHTS assay for identifying genotoxic compounds that show differential cytotoxicity against isogenic chicken DT40 cell lines with known DNA damage response pathways - wild type cell line (AID 743012); further: nearly all actives have a fitted effect of over 60% in size; further: potency means the concentration at half of the fitted maximal effect
How it was run: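 Luminescent ATP viability signal (CellTiter-Glo, 30 min RT) recorded after wild type DT40 cells were incubated with compounds for 40 h at 37 C/5% CO2.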

[11] = qHTS assay for identifying genotoxic compounds that show differential cytotoxicity against isogenic chicken DT40 cell lines with known DNA damage response pathways - Rev3 mutant cell line (AID 743014); further: nearly all actives have a fitted effect of over 55% in size; further: potency means the concentration at half of the fitted maximal effect
[12] = qHTS assay for identifying genotoxic compounds that show differential cytotoxicity against isogenic chicken DT40 cell lines with known DNA damage response pathways - Rad54/Ku70 mutant cell line (AID 743015); further: nearly all actives have a fitted effect of over 60% in size; further: potency means the concentration at half of the fitted maximal effect
[13] = qHTS assay to identify small molecule antagonists of the androgen receptor (AR) signaling pathway - cell viability counter screen (AID 743033; further: nearly all actives have a fitted effect of over 45% in size; further: potency means the concentration at half of the fitted maximal effect)
[14] = biological target: Androgen receptor (Homo sapiens) (UniProt P10275); assay: qHTS assay to identify small molecule agonists of the androgen receptor (AR) signaling pathway using the MDA cell line (AID 743040; further: nearly all actives have a fitted effect of over 20% in size)
How it was run: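 Luciferase agonist assay: 16 h compound exposure at 37C without CO2 in MDA-kb2 AR-luc cells, whose MMTV promoter responds to both AR and GR. Luminescence measured after 30 min room-temperature incubation with ONE-Glo.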

[15] = qHTS assay to identify small molecule antagonists of the androgen receptor (AR) signaling pathway using the MDA cell line - cell viability counter screen (AID 743041; further: nearly all actives have a fitted effect of over 45% in size; further: potency means the concentration at half of the fitted maximal effect)
How it was run: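 Viability read by CellTiter-Fluor fluorescence in the same wells as the antagonist screen, added after 15.5 h of a 16 h, 37C exposure. Human breast carcinoma MDA-kb2 AR-luc cells, compounds co-dosed with agonist R1881.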

[16] = biological target: Androgen receptor (Homo sapiens) (UniProt P10275); assay: qHTS assay to identify small molecule antagonists of the androgen receptor (AR) signaling pathway using the MDA cell line (AID 743042; further: nearly all actives have a fitted effect of over 55% in size; further: potency means the concentration at half of the fitted maximal effect)
How it was run: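 Antagonist mode: compounds plus R1881 agonist added to MDA-kb2 AR-luc cells, incubated 16 h at 37C. Luciferase reporter luminescence quantified, with multiplexed CellTiter-Fluor readout for cell viability.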

[17] = qHTS assay to identify small molecule antagonists of the thyroid receptor (TR) signaling pathway - cell viability counter screen (AID 743064); further: nearly all actives have a fitted effect of over 50% in size; further: potency means the concentration at half of the fitted maximal effect
How it was run: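 Counter screen for cytotoxicity: compound plus T3 (1 nM final) on GH3.TRE-Luc cells, 23.5 h at 37 °C, then fluorescence viability readout with CellTiter-Fluor.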

[18] = biological target: Androgen receptor (Homo sapiens) (UniProt P10275); assay: qHTS assay to identify small molecule antagonists of the androgen receptor (AR) signaling pathway (AID 743035; active means well fitted inhibition curve with a large enough effect in the signal ratio in the repeat runs, not every such curve was filed as active; the % refers to the signal ratio)
How it was run: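 Quantitative HTS of the Tox21 10K library used HEK293 AR-UAS-bla cells stimulated with R1881 alongside compound for 16 h at 37C, followed by beta-lactamase FRET detection (LiveBLAzer B/G, 2 h, RT).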

[19] = biological target: Glucocorticoid receptor (Homo sapiens) (UniProt P04150); assay: qHTS assay to identify small molecule antagonists of the glucocorticoid receptor (GR) signaling pathway (AID 720692; active means well fitted inhibition curve with a large enough effect in the signal ratio in the repeat runs, not every such curve was filed as active; the % refers to the signal ratio; further: potency means the concentration at half of the fitted maximal effect)
How it was run: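 Quantitative HTS in antagonist format: HeLa cells expressing endogenous GR and a stably integrated GRE-bla reporter, stimulated with 5 nM dexamethasone (final) alongside test compounds for 18 h.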
Tags describe the fitted curve by direction and shape or compound fluorescence and quenching.

Chain of Androgen receptor (Homo sapiens) (P10275 whole entry, looked up): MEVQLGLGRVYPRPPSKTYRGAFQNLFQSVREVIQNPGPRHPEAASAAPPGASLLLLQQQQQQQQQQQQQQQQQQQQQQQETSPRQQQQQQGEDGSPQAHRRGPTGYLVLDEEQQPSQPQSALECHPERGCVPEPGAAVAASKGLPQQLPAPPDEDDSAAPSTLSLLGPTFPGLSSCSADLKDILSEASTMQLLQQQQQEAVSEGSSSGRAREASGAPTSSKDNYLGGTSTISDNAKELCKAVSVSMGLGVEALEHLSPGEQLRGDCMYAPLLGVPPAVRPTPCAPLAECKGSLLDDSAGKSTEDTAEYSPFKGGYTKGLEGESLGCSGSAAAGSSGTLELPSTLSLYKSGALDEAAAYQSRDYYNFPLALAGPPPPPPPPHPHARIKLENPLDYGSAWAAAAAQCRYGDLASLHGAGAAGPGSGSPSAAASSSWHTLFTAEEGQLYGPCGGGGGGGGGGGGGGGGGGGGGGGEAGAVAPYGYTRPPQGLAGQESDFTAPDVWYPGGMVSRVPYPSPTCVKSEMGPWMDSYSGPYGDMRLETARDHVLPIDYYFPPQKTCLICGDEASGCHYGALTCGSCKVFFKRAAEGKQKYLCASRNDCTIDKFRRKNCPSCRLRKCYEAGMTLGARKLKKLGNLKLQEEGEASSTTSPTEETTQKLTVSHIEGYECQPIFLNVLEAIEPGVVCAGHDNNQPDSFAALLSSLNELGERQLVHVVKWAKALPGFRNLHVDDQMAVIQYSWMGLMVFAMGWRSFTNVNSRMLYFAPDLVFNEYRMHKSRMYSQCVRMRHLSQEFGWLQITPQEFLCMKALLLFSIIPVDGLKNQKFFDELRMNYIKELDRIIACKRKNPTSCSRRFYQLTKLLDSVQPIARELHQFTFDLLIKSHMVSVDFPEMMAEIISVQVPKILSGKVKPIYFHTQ
Chain of Glucocorticoid receptor (Homo sapiens) (P04150 whole entry, looked up): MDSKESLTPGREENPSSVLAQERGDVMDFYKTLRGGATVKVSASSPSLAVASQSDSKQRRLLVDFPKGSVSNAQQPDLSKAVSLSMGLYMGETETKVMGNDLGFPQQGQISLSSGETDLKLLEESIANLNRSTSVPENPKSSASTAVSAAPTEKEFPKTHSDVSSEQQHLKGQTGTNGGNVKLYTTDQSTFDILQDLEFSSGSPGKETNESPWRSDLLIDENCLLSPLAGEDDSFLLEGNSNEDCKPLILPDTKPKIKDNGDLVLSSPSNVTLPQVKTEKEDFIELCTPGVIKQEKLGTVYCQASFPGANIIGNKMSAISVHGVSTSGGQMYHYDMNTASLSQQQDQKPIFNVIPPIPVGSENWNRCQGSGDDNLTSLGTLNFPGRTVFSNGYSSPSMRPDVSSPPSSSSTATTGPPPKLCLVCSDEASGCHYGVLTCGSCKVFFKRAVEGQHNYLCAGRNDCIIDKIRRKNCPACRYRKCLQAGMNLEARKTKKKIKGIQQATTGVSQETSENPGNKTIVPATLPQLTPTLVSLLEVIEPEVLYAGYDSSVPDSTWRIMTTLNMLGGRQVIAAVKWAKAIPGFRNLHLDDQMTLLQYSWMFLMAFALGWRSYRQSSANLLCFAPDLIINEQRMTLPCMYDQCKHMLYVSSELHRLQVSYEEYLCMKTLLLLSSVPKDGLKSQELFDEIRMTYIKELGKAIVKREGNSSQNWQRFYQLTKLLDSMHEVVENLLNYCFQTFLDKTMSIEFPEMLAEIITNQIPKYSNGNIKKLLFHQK

SMILES | outcome [1] | Potency [2] | outcome [3] | outcome [4] | outcome [5] | Potency [6] | Potency [7] | Potency [8] | Potency [9] | Potency [10] | Potency [11] | Potency [12] | Potency [13] | outcome [14] | Potency [15] | Potency [16] | Potency [17] | Potency [18] | Potency [19]
[Cl][Hg][c]1ccccc1 | inactive | inactive | inactive | inactive | inactive | inactive | inactive | inactive | 309 nM (active) | 122 nM (active) | 172 nM (active) | 86.3 nM (active) | 1.38 µM (active) | inactive | 3440 nM (active) | 969 nM (active) | 243 nM (active) |  | 
C=C(C)C(=O)[O][Sn]([CH2]CCC)([CH2]CCC)[CH2]CCC | inactive | inactive | inactive | inactive | inactive | inactive | inactive | inactive | 776 nM (active) | 486 nM (active) | 686 nM (active) | 545 nM (active) | 0.776 µM (active) |  | 1930 nM (active) |  | 433 nM (active) |  | 
O=Cc1ccccc1 | inactive | inactive | inactive | inactive | inactive | inactive | inactive | inactive | inactive | inactive | inactive | inactive | inactive |  | inactive |  | inactive |  | 
CC(O)C(=O)[O][Hg][c]1ccccc1 (configuration not stated) | inactive | inactive | inactive | inactive | inactive | inactive | inactive | inactive | 549 nM (active) | 273 nM (active) | 217 nM (active) |  | 2.45 µM (active) |  | 4860 nM (active) |  | 686 nM (active) |  | 
O.O.O.O.O.O.O.O=S(=O)([O-])[O-].[Co+2] | inactive | inactive | inactive | inactive | inactive | inactive | inactive | inactive | inactive | inactive | inactive | inactive | inactive |  | inactive |  | inactive |  | 
Cc1ccc(C)c2ccccc12 | inactive | inactive | inactive | inactive | inactive | inactive | inactive | inactive | inactive | inactive | inactive | inactive | inactive | inactive | inactive | inactive | inactive | inactive | 
[O]=[Cr](=[O])([OH])[O][Cr](=[O])(=[O])[OH] | inactive | inactive | inactive | inactive | inactive | inactive | inactive | inactive |  |  |  |  | 7.83 µM (active) and 21.8 µM (active) | inactive | inactive | inactive |  |  | 3080 nM (active)
CN1CCc2cc3c(cc2C1O)OCO3 (configuration not stated) | inactive | 39800 nM (active) | inactive | inactive | inactive | 39800 nM [fluorescent] (active) | inactive | 39800 nM [fluorescent] (active) | inactive | inactive | inactive | inactive | inactive |  |  |  |  |  | 
Cc1cc(C2CC2)nc(Nc2ccccc2)n1 | inactive | inactive | inactive | inactive | inactive | inactive | inactive | inactive | inactive | 24300 nM (active) | 30600 nM (active) | 24300 nM (active) |  |  |  |  |  |  | 
O=[N+]([O-])c1cc(C(F)(F)F)c(Cl)c([N+](=O)[O-])c1Nc1ncc(C(F)(F)F)cc1Cl | inactive | inactive | inactive | inactive | inactive | inactive | inactive | inactive | 21900 nM (active) | 96.9 nM (active) | 137 nM (active) | 137 nM (active) | 0.275 µM (active) |  | 15400 nM (active) |  | 5450 nM (active) |  | 
CN/C(=N\[N+](=O)[O-])NCc1cnc(Cl)s1 | inactive | inactive | inactive | inactive | inactive | inactive | inactive | inactive | inactive | inactive | inactive |  | inactive |  | inactive |  | inactive |  | 
Cc1cc2c3c(c1)C(c1ccccc1)=N[C@@H](NC(=O)c1ccncc1)C(=O)N3CC2 | inactive | inactive | inactive | inactive | inactive | inactive | inactive | inactive | inactive |  | 61100 nM (active) |  |  |  | inactive |  | inactive |  | 
CNN | inactive | inactive | inactive | inactive |  | inactive | inactive | inactive | inactive | inactive | inactive | inactive | inactive |  | inactive |  | inactive |  | 
